# Measured values from publication PMC7862700, “An all-to-all approach to the identification of sequence-specific readers for epigenetic DNA modifications on cytosine”.
# Legend:
# Test in all cases: DAPPL (digital affinity profiling via proximity ligation, sequencing); 10 mM Tris-HCl pH 7.5, 50 mM NaCl, 1 mM DTT, 4% glycerol, room temperature, 30 min; GST-TFs on glutathione beads, 16-mer random dsDNA library, 0.1% formaldehyde crosslink after washing; high values mean tight binding
# FLI1 = molecular target: T1, FLI1 (Homo sapiens, UniProt Q01543 1-452); conditions: protein: recombinant; tags: N-terminal GST; dsDNA, one strand shown
# T1 sequence: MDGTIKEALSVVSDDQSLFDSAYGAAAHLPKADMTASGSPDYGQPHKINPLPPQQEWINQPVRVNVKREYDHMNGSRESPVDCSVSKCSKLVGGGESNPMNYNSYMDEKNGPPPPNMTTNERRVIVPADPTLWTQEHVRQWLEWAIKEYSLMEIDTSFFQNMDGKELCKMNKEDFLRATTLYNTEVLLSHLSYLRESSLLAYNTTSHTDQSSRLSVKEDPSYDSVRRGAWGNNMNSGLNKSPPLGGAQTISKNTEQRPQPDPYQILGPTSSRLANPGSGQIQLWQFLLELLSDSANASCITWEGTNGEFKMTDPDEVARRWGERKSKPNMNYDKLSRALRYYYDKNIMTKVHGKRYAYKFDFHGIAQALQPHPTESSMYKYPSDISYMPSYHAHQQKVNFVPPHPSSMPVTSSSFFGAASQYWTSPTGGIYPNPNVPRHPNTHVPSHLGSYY
# Summary of the method: (§1)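 Human transcription factors fused to GST were expressed in yeast, captured on glutathione beads, given DNA barcodes and pooled with a GST-only negative control. Pools were incubated with 200 nmole of a 16-mer random double-stranded DNA library in Tris/NaCl/DTT/glycerol buffer at room temperature for 30 min. They were then washed, crosslinked with 0.1% formaldehyde, proximity-ligated (BsaI/T4 ligase, 1 h, 37 °C), PCR-amplified and sequenced on an Illumina NextSeq500. Binding signal is each 6-mer's read frequency for a factor divided by its frequency for the GST control.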
# ELK1 = molecular target: T2, ELK1 (Homo sapiens, UniProt P19419 1-428); conditions: protein: recombinant; tags: N-terminal GST; dsDNA, one strand shown
# T2 sequence: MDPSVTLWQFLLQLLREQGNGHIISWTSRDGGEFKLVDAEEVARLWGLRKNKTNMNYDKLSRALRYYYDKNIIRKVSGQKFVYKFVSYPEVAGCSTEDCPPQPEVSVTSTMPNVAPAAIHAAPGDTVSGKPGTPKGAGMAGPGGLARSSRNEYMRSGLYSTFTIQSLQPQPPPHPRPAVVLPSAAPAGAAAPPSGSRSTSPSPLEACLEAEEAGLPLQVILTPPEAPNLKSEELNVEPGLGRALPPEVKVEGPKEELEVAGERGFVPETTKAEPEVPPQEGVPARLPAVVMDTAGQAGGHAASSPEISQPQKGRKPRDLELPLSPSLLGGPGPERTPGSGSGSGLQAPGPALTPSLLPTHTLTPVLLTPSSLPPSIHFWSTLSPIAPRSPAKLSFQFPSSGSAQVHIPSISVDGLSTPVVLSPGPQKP
# Summary of the method: as §1
# GABPA = molecular target: T3, GABPA (Homo sapiens, UniProt Q06546 1-454); conditions: protein: recombinant; tags: N-terminal GST; dsDNA, one strand shown
# T3 sequence: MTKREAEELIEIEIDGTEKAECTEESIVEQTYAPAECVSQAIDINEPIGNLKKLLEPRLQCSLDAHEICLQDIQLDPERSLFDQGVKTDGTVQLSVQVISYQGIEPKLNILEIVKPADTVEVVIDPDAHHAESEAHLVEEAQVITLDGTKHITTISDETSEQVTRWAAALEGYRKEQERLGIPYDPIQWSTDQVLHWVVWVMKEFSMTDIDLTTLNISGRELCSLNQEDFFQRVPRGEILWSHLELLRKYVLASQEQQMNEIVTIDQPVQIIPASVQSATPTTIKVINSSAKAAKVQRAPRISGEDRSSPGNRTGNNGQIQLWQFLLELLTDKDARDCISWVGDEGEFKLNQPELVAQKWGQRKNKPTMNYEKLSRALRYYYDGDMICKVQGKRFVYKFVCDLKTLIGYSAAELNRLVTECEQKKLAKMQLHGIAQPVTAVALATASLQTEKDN
# Summary of the method: as §1
# ERG = molecular target: T4, ERG (Homo sapiens, UniProt P11308 1-479); conditions: protein: recombinant; tags: N-terminal GST; dsDNA, one strand shown
# T4 sequence: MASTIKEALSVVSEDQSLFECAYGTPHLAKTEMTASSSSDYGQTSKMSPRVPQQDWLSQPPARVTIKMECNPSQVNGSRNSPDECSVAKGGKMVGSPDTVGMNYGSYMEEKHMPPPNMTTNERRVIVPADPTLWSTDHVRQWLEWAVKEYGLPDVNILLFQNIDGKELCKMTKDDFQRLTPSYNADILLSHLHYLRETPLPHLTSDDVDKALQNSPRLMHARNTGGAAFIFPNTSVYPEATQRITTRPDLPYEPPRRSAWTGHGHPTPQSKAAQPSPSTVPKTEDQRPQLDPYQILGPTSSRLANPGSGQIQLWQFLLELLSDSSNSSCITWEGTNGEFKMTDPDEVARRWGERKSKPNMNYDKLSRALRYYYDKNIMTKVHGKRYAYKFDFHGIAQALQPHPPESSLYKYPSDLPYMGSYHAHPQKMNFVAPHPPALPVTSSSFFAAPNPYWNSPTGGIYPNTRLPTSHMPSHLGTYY
# Summary of the method: as §1
# ELF1 = ELF1 (Homo sapiens, UniProt P32519 1-619); conditions: protein: recombinant; tags: N-terminal GST; dsDNA, one strand shown
# Sequence of ELF1 (P32519 whole entry): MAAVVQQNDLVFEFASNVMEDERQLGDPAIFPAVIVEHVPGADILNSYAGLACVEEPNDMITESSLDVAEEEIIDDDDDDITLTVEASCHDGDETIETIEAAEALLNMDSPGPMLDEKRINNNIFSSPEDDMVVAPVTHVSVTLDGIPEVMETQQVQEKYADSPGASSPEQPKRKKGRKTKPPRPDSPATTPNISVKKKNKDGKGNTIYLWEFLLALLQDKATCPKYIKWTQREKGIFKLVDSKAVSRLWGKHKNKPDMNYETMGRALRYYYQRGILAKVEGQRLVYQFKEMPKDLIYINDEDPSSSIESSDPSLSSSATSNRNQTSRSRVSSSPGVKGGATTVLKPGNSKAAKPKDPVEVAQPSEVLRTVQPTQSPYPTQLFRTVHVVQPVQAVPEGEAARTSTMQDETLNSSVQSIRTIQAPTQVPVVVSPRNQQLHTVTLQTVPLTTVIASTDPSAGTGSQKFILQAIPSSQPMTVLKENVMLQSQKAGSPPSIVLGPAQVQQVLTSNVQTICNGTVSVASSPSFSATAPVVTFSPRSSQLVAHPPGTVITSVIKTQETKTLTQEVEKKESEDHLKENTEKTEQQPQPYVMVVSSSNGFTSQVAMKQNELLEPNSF
# Summary of the method: as §1
# EHF = molecular target: T5, EHF (Homo sapiens, UniProt Q9NZC4 1-300); conditions: protein: recombinant; tags: N-terminal GST; dsDNA, one strand shown
# T5 sequence: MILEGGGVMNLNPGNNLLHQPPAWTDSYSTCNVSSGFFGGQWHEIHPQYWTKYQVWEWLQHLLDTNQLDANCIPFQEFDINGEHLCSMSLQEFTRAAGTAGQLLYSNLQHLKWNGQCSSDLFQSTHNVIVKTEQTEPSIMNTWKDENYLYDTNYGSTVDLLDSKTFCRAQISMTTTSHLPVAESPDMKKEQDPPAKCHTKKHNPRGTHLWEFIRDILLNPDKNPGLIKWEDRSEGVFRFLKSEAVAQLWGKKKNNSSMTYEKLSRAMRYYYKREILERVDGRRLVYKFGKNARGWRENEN
# Summary of the method: as §1
# SPI1 = SPI1 (Homo sapiens, UniProt P17947 1-270); conditions: protein: recombinant; tags: N-terminal GST; dsDNA, one strand shown
# Summary of the method: as §1
# SPIB = SPIB (Homo sapiens, UniProt Q01892 1-262); conditions: protein: recombinant; tags: N-terminal GST; dsDNA, one strand shown
# Sequence of SPIB (Q01892 whole entry): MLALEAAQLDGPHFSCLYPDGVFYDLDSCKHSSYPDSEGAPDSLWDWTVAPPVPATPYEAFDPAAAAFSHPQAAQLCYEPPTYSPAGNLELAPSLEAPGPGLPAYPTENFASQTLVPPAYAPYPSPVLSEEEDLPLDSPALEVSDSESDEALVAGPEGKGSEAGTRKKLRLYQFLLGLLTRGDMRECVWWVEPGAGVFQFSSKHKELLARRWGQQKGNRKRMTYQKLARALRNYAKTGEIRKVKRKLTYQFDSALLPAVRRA
# Summary of the method: as §1
# ELK3 = molecular target: T6, ELK3 (Homo sapiens, UniProt P41970 1-407); conditions: protein: recombinant; tags: N-terminal GST; dsDNA, one strand shown
# T6 sequence: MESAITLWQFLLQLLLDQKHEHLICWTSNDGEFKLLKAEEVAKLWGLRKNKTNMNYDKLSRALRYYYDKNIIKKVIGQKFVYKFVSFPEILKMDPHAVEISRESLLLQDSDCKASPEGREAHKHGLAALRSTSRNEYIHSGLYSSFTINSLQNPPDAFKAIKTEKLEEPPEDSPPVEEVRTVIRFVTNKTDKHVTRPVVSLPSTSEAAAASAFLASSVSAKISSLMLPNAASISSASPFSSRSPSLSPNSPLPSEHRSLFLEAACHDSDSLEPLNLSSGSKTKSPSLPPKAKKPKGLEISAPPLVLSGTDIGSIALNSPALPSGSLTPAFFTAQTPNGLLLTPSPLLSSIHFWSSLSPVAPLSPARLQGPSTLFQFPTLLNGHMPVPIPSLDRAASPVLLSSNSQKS
# Summary of the method: as §1
# FEV = molecular target: T7, FEV (Homo sapiens, UniProt Q99581 1-238); conditions: protein: recombinant; tags: N-terminal GST; dsDNA, one strand shown
# T7 sequence: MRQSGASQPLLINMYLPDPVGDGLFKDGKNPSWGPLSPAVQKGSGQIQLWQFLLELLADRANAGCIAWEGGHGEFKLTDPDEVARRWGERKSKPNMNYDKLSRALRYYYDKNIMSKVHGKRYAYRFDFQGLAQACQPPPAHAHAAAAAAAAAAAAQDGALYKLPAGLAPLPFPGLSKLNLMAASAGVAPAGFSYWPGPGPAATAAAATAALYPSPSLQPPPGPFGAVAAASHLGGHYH
# Summary of the method: as §1
# ETV5 = ETV5 (Homo sapiens, UniProt P41161 1-510); conditions: protein: recombinant; tags: N-terminal GST; dsDNA, one strand shown
# Sequence of ETV5 (P41161 whole entry): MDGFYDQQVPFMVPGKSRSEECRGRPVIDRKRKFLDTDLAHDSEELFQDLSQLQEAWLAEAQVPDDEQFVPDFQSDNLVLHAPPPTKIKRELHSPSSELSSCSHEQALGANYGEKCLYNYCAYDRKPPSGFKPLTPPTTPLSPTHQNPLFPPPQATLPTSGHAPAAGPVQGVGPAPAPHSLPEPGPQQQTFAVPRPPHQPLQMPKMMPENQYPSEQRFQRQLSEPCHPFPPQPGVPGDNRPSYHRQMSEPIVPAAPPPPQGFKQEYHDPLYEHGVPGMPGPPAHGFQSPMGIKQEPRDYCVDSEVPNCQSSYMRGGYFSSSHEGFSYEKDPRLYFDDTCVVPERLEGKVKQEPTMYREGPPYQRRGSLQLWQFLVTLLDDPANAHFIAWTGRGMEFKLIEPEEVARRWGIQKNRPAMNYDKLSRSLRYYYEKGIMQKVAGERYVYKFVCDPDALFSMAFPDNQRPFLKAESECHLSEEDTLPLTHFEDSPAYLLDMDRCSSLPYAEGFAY
# Summary of the method: as §1
# HSF1 = HSF1 (Homo sapiens, UniProt Q00613 1-529); conditions: protein: recombinant; tags: N-terminal GST; chain copies: 3; dsDNA, one strand shown
# Sequence of HSF1 (Q00613 whole entry): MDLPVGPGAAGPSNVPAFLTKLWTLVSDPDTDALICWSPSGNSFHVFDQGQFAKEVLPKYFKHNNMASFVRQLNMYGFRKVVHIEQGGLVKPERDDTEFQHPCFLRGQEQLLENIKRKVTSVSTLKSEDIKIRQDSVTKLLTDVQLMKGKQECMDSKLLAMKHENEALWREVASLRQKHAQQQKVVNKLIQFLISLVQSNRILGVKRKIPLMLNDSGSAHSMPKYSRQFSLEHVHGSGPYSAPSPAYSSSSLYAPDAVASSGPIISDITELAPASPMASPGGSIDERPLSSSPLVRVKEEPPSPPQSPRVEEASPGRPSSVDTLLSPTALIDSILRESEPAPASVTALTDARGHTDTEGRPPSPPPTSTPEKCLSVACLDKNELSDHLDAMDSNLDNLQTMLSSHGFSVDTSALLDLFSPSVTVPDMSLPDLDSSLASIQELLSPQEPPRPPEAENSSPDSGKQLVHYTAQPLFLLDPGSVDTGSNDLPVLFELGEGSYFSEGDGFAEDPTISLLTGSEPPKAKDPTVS
# Summary of the method: as §1
# SPIC = molecular target: T8, SPIC (Homo sapiens, UniProt Q8N5J4 1-248); conditions: protein: recombinant; tags: N-terminal GST; dsDNA, one strand shown
# T8 sequence: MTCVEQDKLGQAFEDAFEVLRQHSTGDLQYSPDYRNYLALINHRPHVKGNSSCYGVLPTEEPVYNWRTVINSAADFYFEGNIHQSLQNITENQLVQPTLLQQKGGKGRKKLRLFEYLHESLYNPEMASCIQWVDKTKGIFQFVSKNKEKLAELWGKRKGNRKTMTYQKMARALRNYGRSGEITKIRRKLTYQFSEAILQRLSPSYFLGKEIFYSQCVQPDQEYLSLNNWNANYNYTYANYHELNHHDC
# Summary of the method: as §1
# ELF4 = ELF4 (Homo sapiens, UniProt Q99607 1-663); conditions: protein: recombinant; tags: N-terminal GST; dsDNA, one strand shown
# Sequence of ELF4 (Q99607 whole entry): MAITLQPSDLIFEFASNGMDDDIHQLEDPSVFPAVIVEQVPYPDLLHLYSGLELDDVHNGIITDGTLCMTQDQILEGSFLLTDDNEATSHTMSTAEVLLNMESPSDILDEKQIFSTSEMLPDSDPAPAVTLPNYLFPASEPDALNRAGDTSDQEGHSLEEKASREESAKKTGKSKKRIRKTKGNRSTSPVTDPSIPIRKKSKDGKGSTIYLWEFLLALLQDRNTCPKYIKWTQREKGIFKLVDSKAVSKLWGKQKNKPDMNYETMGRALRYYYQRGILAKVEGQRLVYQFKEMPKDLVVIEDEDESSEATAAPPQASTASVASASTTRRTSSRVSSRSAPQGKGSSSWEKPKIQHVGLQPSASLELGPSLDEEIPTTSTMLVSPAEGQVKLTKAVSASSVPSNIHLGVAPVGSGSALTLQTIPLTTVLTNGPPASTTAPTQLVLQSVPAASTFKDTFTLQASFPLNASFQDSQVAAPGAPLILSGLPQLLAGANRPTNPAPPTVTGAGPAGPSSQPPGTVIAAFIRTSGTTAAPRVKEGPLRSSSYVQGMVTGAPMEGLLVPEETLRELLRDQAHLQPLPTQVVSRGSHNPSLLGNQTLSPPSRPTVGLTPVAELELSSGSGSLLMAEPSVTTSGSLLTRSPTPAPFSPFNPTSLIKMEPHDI
# Summary of the method: as §1
# ELK4 = molecular target: T9, ELK4 (Homo sapiens, UniProt P28324-2 1-405); conditions: protein: recombinant; tags: N-terminal GST; dsDNA, one strand shown
# T9 sequence: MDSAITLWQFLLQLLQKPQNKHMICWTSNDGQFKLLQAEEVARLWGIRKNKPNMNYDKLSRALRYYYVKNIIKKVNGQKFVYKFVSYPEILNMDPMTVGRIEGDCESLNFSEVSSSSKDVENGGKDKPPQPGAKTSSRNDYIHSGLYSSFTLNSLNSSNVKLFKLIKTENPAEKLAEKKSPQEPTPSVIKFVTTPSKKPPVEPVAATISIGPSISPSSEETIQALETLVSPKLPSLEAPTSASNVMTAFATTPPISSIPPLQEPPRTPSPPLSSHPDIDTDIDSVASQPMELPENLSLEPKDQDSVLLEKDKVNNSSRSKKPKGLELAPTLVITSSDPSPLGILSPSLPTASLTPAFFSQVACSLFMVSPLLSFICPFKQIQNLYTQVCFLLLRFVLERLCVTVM
# Summary of the method: as §1
# ETV2 = molecular target: T10, ETV2 (Homo sapiens, UniProt O00321 1-342); conditions: protein: recombinant; tags: N-terminal GST; dsDNA, one strand shown
# T10 sequence: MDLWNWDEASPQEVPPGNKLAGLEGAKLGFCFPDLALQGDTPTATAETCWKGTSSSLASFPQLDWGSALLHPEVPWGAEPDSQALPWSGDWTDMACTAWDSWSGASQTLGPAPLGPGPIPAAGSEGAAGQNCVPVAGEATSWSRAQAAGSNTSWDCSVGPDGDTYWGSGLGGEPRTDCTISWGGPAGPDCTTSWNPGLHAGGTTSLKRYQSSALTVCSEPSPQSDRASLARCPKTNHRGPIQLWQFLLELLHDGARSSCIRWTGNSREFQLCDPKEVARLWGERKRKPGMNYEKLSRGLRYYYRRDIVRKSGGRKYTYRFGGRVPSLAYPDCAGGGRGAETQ
# Summary of the method: as §1
# ELF3 = molecular target: T11, ELF3 (Homo sapiens, UniProt P78545 1-371); conditions: protein: recombinant; tags: N-terminal GST; dsDNA, one strand shown
# T11 sequence: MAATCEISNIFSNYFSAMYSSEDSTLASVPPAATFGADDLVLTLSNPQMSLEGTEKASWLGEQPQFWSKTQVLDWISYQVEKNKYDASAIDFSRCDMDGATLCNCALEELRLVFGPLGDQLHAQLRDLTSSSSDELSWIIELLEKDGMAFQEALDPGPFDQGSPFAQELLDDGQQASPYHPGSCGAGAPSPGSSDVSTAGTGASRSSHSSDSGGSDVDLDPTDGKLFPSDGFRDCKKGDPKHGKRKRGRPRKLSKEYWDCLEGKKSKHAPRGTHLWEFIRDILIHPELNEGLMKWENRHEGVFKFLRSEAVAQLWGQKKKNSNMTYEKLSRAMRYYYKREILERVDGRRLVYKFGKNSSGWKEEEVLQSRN
# Summary of the method: as §1
# CRX = CRX (Homo sapiens, UniProt O43186 1-299); conditions: protein: recombinant; tags: N-terminal GST; dsDNA, one strand shown
# Sequence of CRX (O43186 whole entry): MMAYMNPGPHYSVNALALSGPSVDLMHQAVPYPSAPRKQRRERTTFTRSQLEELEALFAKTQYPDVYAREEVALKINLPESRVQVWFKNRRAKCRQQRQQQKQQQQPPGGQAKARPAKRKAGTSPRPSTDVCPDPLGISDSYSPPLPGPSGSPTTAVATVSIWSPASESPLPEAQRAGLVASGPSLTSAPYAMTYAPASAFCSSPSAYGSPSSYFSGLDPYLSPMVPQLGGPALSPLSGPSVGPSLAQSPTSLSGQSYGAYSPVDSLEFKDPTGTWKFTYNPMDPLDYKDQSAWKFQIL
# Summary of the method: as §1
# ETV1 = ETV1 (Homo sapiens, UniProt P50549 1-477); conditions: protein: recombinant; tags: N-terminal GST; dsDNA, one strand shown
# Sequence of ETV1 (P50549 whole entry): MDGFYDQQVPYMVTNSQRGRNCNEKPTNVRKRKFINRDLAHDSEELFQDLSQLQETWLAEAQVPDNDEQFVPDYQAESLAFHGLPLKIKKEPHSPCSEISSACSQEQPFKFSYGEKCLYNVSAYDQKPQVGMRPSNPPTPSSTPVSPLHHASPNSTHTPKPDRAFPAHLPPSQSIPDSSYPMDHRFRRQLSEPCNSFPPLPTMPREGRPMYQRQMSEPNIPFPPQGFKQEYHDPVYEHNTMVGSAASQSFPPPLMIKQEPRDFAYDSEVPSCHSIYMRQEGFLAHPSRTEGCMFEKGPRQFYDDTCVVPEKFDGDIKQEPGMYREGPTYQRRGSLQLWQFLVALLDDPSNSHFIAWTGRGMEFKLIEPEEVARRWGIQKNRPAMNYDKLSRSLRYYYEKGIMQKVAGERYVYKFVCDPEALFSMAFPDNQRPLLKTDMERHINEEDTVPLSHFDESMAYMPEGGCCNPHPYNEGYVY
# Summary of the method: as §1
sequence,measurement,setting,value
ATGCGA,binding signal,FLI1,"1.18 fold enrichment (6-mer frequency, TF over GST control)"
same,binding signal,ELK1,"1.27 fold enrichment (6-mer frequency, TF over GST control)"
same,binding signal,GABPA,"1.24 fold enrichment (6-mer frequency, TF over GST control)"
same,binding signal,ERG,"1.21 fold enrichment (6-mer frequency, TF over GST control)"
same,binding signal,ELF1,"1.26 fold enrichment (6-mer frequency, TF over GST control)"
same,binding signal,EHF,"1.23 fold enrichment (6-mer frequency, TF over GST control)"
same,binding signal,SPI1,"1.19 fold enrichment (6-mer frequency, TF over GST control)"
same,binding signal,SPIB,"1.12 fold enrichment (6-mer frequency, TF over GST control)"
same,binding signal,ELK3,"1.14 fold enrichment (6-mer frequency, TF over GST control)"
same,binding signal,FEV,"1.17 fold enrichment (6-mer frequency, TF over GST control)"
same,binding signal,ETV5,"1.17 fold enrichment (6-mer frequency, TF over GST control)"
same,binding signal,HSF1,"1.22 fold enrichment (6-mer frequency, TF over GST control)"
same,binding signal,SPIC,"1.26 fold enrichment (6-mer frequency, TF over GST control)"
same,binding signal,ELF4,"1.29 fold enrichment (6-mer frequency, TF over GST control)"
same,binding signal,ELK4,"1.33 fold enrichment (6-mer frequency, TF over GST control)"
same,binding signal,ETV2,"1.34 fold enrichment (6-mer frequency, TF over GST control)"
same,binding signal,ELF3,"1.31 fold enrichment (6-mer frequency, TF over GST control)"
same,binding signal,CRX,"1.27 fold enrichment (6-mer frequency, TF over GST control)"
same,binding signal,ETV1,"1.16 fold enrichment (6-mer frequency, TF over GST control)"
